# According to paper PMC7819943, “Rice protein-binding microarrays: a tool to detect cis-acting elements near promoter regions in rice”:
# The full ranking holds about 35,000 sequences; the median of “fluorescence intensity (a.u.)” is about 10,000, and the highest 2% start at about 52,000. For the sample, the highest values were picked, then their nearest neighbours and some sequences at random.
# Biological target: T1, OsWOX13 (Oryza sativa, UniProt Q5QMM3 1-267)
# T1 sequence: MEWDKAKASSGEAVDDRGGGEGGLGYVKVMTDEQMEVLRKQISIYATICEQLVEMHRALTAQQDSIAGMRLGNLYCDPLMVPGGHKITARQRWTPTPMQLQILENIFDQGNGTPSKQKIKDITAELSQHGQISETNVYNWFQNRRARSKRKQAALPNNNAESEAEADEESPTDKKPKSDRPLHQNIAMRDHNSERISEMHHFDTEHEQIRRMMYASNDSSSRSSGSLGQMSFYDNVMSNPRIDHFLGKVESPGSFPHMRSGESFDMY
# Assay: protein-binding microarray (RPBM); PBS, 2% BSA, 51.3 ng/ul salmon testes DNA, 50 uM zinc acetate, 200 nM TF, 25 C, 1 h; high values mean tight binding
# Details: protein: recombinant; tags: N-terminal polyhistidine and DsRed monomer fusion (pET32a); label: CyDye5-dUTP incorporated in the synthesized complementary strand; 3' TTTTT single-stranded linker to array surface; dsDNA, one strand shown
# Summary of the method: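 Binding signal is defined as the fluorescence intensity of each feature in arbitrary units, read on an Axon 4000B scanner. Transcription factors with N-terminal polyhistidine and DsRed fusions came from E. coli BL21-CodonPlus and were purified on Ni–NTA. They were incubated at 200 nM for 1 h at 25 °C on a custom Agilent array that had been made double-stranded with Cy5-dUTP, with 50 µM zinc acetate present, and the array was washed.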
row,Sequence,binding signal
1,TCAAAATTGGAAGTTTGATTGAAATTGGAACGATGTGACGCGGAGTCACCTAGTGCAG,61400 fluorescence intensity (a.u.)
2,TGCATAAGTGTTAAATTGACAGCCACTTGGTCTGTTCGTTCGGAGTCACCTAGTGCAG,21700 fluorescence intensity (a.u.)
3,TCTGATTGAACGAGTTTACAGATTGAGAAAGCACGCGTCACGGAGTCACCTAGTGCAG,53800 fluorescence intensity (a.u.)
4,ACTATGCCAATTAAAATAAATCAATACAATAGGTATGATTCGGAGTCACCTAGTGCAG,9790 fluorescence intensity (a.u.)
5,GGTAAATATAATAAATTATTGATCTAACAACTTGAAATTACGGAGTCACCTAGTGCAG,3460 fluorescence intensity (a.u.)
6,GTGCAATTTAACTCCATAAATTACTTTCAGAAATGTGCAGCGGAGTCACCTAGTGCAG,11300 fluorescence intensity (a.u.)
7,TTTGATGGGAATTTGTTTCAGATATGCTTACGTGCACATACGGAGTCACCTAGTGCAG,13800 fluorescence intensity (a.u.)
8,TCATAATTAATTAGAAGTGGCTGCATGTGAGAATGTTTGGCGGAGTCACCTAGTGCAG,53800 fluorescence intensity (a.u.)
9,TTGATAGATTGATCGTTAGTGCTTTTGTCCAATTTGTTCACGGAGTCACCTAGTGCAG,64200 fluorescence intensity (a.u.)
10,GATAAATTAATAAAATTATCAAAATTTTATGATTGGTTTACGGAGTCACCTAGTGCAG,54900 fluorescence intensity (a.u.)
11,CCATTGATTATAATTAAAGACTGTTAGGCAATTGACACAACGGAGTCACCTAGTGCAG,54000 fluorescence intensity (a.u.)
12,CTCAACATGAACTTCTTGATTACCTGTGACCCAGCCACGGCGGAGTCACCTAGTGCAG,3150 fluorescence intensity (a.u.)
13,TAGAAGTTTGATTGAAATTGAAACGATATGATGGAAAAGTCGGAGTCACCTAGTGCAG,44500 fluorescence intensity (a.u.)
14,ATATAAATATTAGTAATCAATTGAGGGAACATTTGATTTGCGGAGTCACCTAGTGCAG,11300 fluorescence intensity (a.u.)
15,GATAATTGACAAGATTGAACCATATGTGATGTATTATTTCCGGAGTCACCTAGTGCAG,53200 fluorescence intensity (a.u.)
16,ATAAATAAACTTATTTTGAGATAATGGTGTAATAGTGTAGCGGAGTCACCTAGTGCAG,5300 fluorescence intensity (a.u.)
17,CACTTAACTGAACACTTACTTCTCGGTGACAAGTGAAATGCGGAGTCACCTAGTGCAG,10800 fluorescence intensity (a.u.)
18,AGCCTAATTAATCCATAATTAACATATGTTTACTGTAGCACGGAGTCACCTAGTGCAG,53000 fluorescence intensity (a.u.)
19,CCAGTCAAGGGAACAGATTGACCAATCGTTCACACCAGTGCGGAGTCACCTAGTGCAG,18400 fluorescence intensity (a.u.)
20,ATTTCTTTAATTAATTAATTAATTAACATATATATCCCTTCGGAGTCACCTAGTGCAG,60600 fluorescence intensity (a.u.)
21,GATTCAATGATGGATTTAATAAAACTAATTTGGTATTGCTCGGAGTCACCTAGTGCAG,18700 fluorescence intensity (a.u.)

row,Sequence,binding signal
1,ATTAAAACTTAATTAAATATACTAATAGCTTTCTCATTTTCGGAGTCACCTAGTGCAG,7350 fluorescence intensity (a.u.)
2,TACGGCTAATTATGGACTAATTAGACTCAAAAGATTCATGCGGAGTCACCTAGTGCAG,53800 fluorescence intensity (a.u.)
3,AGGTGTTGATTTTGGGTGGCGGGCCCAATCGGATAGGCCACGGAGTCACCTAGTGCAG,3770 fluorescence intensity (a.u.)
4,CATTTGATTTTCGGTCTGATTTTGTTATTTCACTGGCAATCGGAGTCACCTAGTGCAG,24300 fluorescence intensity (a.u.)
5,GCTGATGACTTTTCTCCCGGTTTCATATTTTCTTTTAGAACGGAGTCACCTAGTGCAG,8420 fluorescence intensity (a.u.)
6,AATTAATAATTGCAATAGTTAGGTTATGAAGACTTCAGAGCGGAGTCACCTAGTGCAG,15300 fluorescence intensity (a.u.)
7,TTAAATTTTCTATATAAATCTATTCAAATCTGCATAAATGCGGAGTCACCTAGTGCAG,3870 fluorescence intensity (a.u.)
8,TTAAGATAGAGGAAACATTGATTGTATGCATGCTATATATCGGAGTCACCTAGTGCAG,3750 fluorescence intensity (a.u.)
9,ACAAATTGGTCACTGGCTGAATAGTTTCTACATCAGTTAACGGAGTCACCTAGTGCAG,6570 fluorescence intensity (a.u.)
10,TGATTTGGCTGATTAGATGCAATTTAGTCCTGCCACTGTGCGGAGTCACCTAGTGCAG,16900 fluorescence intensity (a.u.)
11,GAATAGACCGAAATTAATTAAGGCAGTAATCACCCAGATGCGGAGTCACCTAGTGCAG,16100 fluorescence intensity (a.u.)
12,ATTGATTGAGAAAATAATGTTGGTGAATAAATTGTTATATCGGAGTCACCTAGTGCAG,40700 fluorescence intensity (a.u.)
13,GCTATTAGATTGACTATATATGAATTGGAGCTAGTAGTTGCGGAGTCACCTAGTGCAG,42900 fluorescence intensity (a.u.)
14,AATAACTGATAAAAGATATATGATTTTGGAGAAATGTGTGCGGAGTCACCTAGTGCAG,26100 fluorescence intensity (a.u.)
15,AGTAATTATTAATTATTTTCCTATCATTTGATTTATTGTTCGGAGTCACCTAGTGCAG,35700 fluorescence intensity (a.u.)
16,ATTCGTAACCACTTAATTACCCATTTATCCCCTTCTGATTCGGAGTCACCTAGTGCAG,10600 fluorescence intensity (a.u.)
17,CACCATAACTAATTAACAAGCCACCTATTTCCTCTTGACACGGAGTCACCTAGTGCAG,10800 fluorescence intensity (a.u.)
18,TAGAGAGATTGATATTTCATGTGCTCTAGAGATGGTTGAGCGGAGTCACCTAGTGCAG,28900 fluorescence intensity (a.u.)
19,AGTATAATTAGCATACTATGATATCGATATACACGTTATGCGGAGTCACCTAGTGCAG,31400 fluorescence intensity (a.u.)
20,CACAATTTAATATGGTTATAATTGTAATCTCACATATCCTCGGAGTCACCTAGTGCAG,7610 fluorescence intensity (a.u.)
21,TTATATTTAGATTGAAGCCAAAATAACCTAAGTTCACTATCGGAGTCACCTAGTGCAG,8620 fluorescence intensity (a.u.)
